Experiment [1] can be described thus: qHTS profiling of the MIPE4 collection as inhibitors of Plasmodium falciparum (3D7) proliferation (AID 743344).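 Also: scaled between DMSO vehicle wells and 0.29 µM artemisinin as full inhibition.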 To be noted: P. falciparum 3D7 in erythrocytes, SYBR Green DNA fluorescence, 72 h; at 28.5 µM. Summed up:
(§1)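 Erythrocytes infected with P. falciparum (0.3% parasitemia, 2.5% hematocrit) incubated with compounds 72 h at 37 C, 5% CO2. Lysis with saponin/Triton buffer containing SYBR Green I, overnight at room temperature in the dark; DNA fluorescence (485/535 nm) normalised to 0.29 uM artemisinin and DMSO.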

Experiment [2] is described as follows: qHTS profiling of the MIPE4 collection as inhibitors of Plasmodium falciparum (DD2) proliferation (AID 743345). The following applies: P. falciparum Dd2 in erythrocytes, SYBR Green DNA, 72 h; at 28.5 µM unless noted. Summed up:
as §1
(In qHTS, concentration-response curves come from the screen itself.)

The nature of experiment [3]: qHTS profiling of the MIPE4 collection as inhibitors of Plasmodium falciparum (DD2) proliferation (Rep 2) (AID 743346). The following applies: P. falciparum Dd2 in erythrocytes, SYBR Green DNA, 72 h; at 28.5 µM. Summed up: as §1
Experiment [4] in a line: qHTS profiling of the MIPE4 collection as inhibitors of Plasmodium falciparum (HB3) proliferation (AID 743347).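 Also: plate controls were DMSO vehicle wells for no effect and artemisinin wells for full effect.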 The following applies: P. falciparum HB3 in erythrocytes, SYBR Green DNA, 72 h; at 28.5 µM. Summed up: as §1
Experiment [5] in a line: High-throughput drug toxicity screening in the BPDCN cell line Gen2.2 (AID 1224824).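 Also: cells exposed to compounds for 48 h before reading; 100% = DMSO and 0% = bortezomib.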 The following applies: Gen2.2 BPDCN cells; at 45.8 µM (top of the series). Summed up:
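Readout is ATP luminescence from Gen2.2 cells after two days of drug exposure in serum-containing medium at 37 °C. Values express percent activity, with vehicle defining full signal and 9.2 uM bortezomib defining zero.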

Experiment [6] can be described thus: qHTS Assay for Identifying Gametocytocidal Compounds (AID 743244; active = well fitted curve in the direction sought with a large enough effect;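 also: % is scaled to controls: 0 for no effect and ±100 for the full control effect; actives lower the fluorescent signal which means gametocytes are killed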). The following applies: P. falciparum 3D7 stage III-V gametocytes, alamarBlue, 72 h; max response: stronger effect = lower value. The method in brief: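 Fluorescence at Ex 525/Em 598 nm, recorded 24 h after alamarBlue addition, reports residual metabolic activity of 3D7 gametocytes (stages III–V) following 72 h compound exposure at 37 °C, 5% CO2.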

Inconclusive results are not listed. The source made the active and inactive calls. Unless noted, no rule for the calls is given here.

The compound `C[C@@H]1[C@H](O)[C@@H](C)C=CC=CCCC=CC=CC=CC=C[C@H](O[C@H]2O[C@@H](C)[C@H](O)[C@@H](N)[C@@H]2O)CC2O[C@](O)(C[C@@H](O)[C@H](O)CC[C@@H](O)C[C@@H](O)C[C@@H](O)CC(=O)O[C@H]1C)C[C@H](O)[C@H]2C(=O)O` gave a parasite growth, % of DMSO control in experiment [1] of 94.4%. Further, the parasite growth remaining, % of DMSO control (lower = more inhibition) in experiment [2] was determined as 103%. This compound registered a parasite growth, % of control (lower = inhibition) in experiment [3] of 97.5%. Besides, the growth, % of control in experiment [4] turned out to be 83.8%. Also, in experiment [5], the cell viability, % of control (lower = more cytotoxic) amounted to 152%.
As to `c1ccc2sc(C3(N4CCCCC4)CCCCC3)cc2c1`, the max response in experiment [6] is 6.13% (inactive).
For the compound `CO[C@H]1CCC(O[C@H]2C[C@H]([C@]3(C)CC[C@]4(C[C@H](O)[C@@H](C)[C@@H]([C@@H](C)C=C(C)C(=O)[C@H](C)C[C@H](C)C(=O)O)O4)O3)O[C@]3(O[C@@H]([C@H]4O[C@@](O)(CO)[C@H](C)C[C@H]4C)C[C@H]3C)[C@H]2C)O[C@H]1C` (some centres not stated), the parasite growth, % of DMSO control in experiment [1] stood at 11.2%. In experiment [2], the parasite growth remaining, % of DMSO control (lower = more inhibition) worked out at 5.36%. Besides, the growth, % of control in experiment [4] is 8.74%. In addition, the cell viability, % of control (lower = more cytotoxic) in experiment [5] came to 92%.
`CN[C@@H]1Cc2cccc3[nH]c(=O)n(c23)C1` showed a parasite growth, % of DMSO control in experiment [1] of 92.4%. Also, in experiment [2], the parasite growth remaining, % of DMSO control (lower = more inhibition) amounted to 105%. Also, the growth, % of control in experiment [4] came to 85.5%. In addition, the cell viability, % of control (lower = more cytotoxic) in experiment [5] is 231%.
With `C[C@@H]1O[C@H](C[N+](C)(C)C)C[C@H]1O`, in experiment [6], the max response is 7.91% (inactive).
The compound `CCN1C[C@]2(OC(=O)c3ccccc3NC(C)=O)CC[C@H](OC)[C@@]34[C@H]5CC6[C@@H](OC)C[C@](O)(C(C[C@@H]23)[C@@H]14)[C@@]5(O)[C@@H]6OC` had a parasite growth, % of DMSO control in experiment [1] of 97%. For the same compound, the parasite growth remaining, % of DMSO control (lower = more inhibition) in experiment [2] came to 94%. Besides, the growth, % of control in experiment [4] came out at 85.8%. Also, the cell viability, % of control (lower = more cytotoxic) in experiment [5] came out at 137%.
For `C[C@H]1CCCC=CC2C[C@H](O)C[C@@H]2[C@H](O)C=CC(=O)O1` (some centres not stated) the same measures were 4.99%, 9.17%, 2.99% and 4.51%.
For `COc1cc2cc(c1Cl)N(C)C(=O)C[C@H](OC(=O)C(C)C)[C@]1(C)O[C@H]1[C@H](C)[C@@H]1C[C@@](O)(NC(=O)O1)[C@H](OC)C=CC=C(C)C2` the same measures were 14%, 16.8%, 9.61% and 10.1%.
For `CC(C)(C)[C@]1(O)C[C@@H]2OC(=O)C[C@@]23C(=O)O[C@@H]2OC(=O)[C@H](O)C213` (some centres not stated) the same measures were 95%, 99.7%, 75.6% and 106%.
In the case of `Cc1c(C(=O)c2cccc3ccccc23)c2cccc3c2n1[C@H](CN1CCOCC1)CO3`, the parasite growth, % of DMSO control in experiment [1] is 15.4%. The parasite growth remaining, % of DMSO control (lower = more inhibition) in experiment [2] was 47.9%. The compound further yielded a growth, % of control in experiment [4] of 13.4%. Further, in experiment [5], the cell viability, % of control (lower = more cytotoxic) was 17.7%.
For `O=C(Oc1ccc([N+](=O)[O-])cc1)N1CCN(Cc2cccc(Oc3ccccc3)c2)CC1` the same measures were 95.8%, 92.5%, 96.4% and 151%.
The corresponding values for `CC(C)N[C@@H]1CCn2c(=O)[nH]c3cccc(c32)[C@@H]1O` are 93.3%, 104%, 101% and 22.6%.
In turn, `C#C[C@]1(O)C=C[C@@H]2[C@@H]3CCC4=CC(=O)CC[C@@H]4[C@H]3CC[C@@]21CC` gave a parasite growth, % of DMSO control in experiment [1] of 10.4%. Further, the parasite growth remaining, % of DMSO control (lower = more inhibition) in experiment [2] turned out to be 59.4%. For the same compound, the parasite growth, % of control (lower = inhibition) in experiment [3] worked out at 26.2%. For the same compound, the growth, % of control in experiment [4] was determined as 41.2%. Moreover, the cell viability, % of control (lower = more cytotoxic) in experiment [5] turned out to be 62.7%.
With `C[C@](O)(COc1ccc(C#N)cc1)C(=O)Nc1ccc(C#N)c(C(F)(F)F)c1`, the parasite growth, % of DMSO control in experiment [1] was determined as 6.31%. Further, the parasite growth remaining, % of DMSO control (lower = more inhibition) in experiment [2] amounted to 92.3%. The compound also had a growth, % of control in experiment [4] of 9.27%. Besides, the cell viability, % of control (lower = more cytotoxic) in experiment [5] is 54.6%.

(Values after PubChem BioAssay (NCATS).)
